# Data taken from PubChem BioAssay AID1347383 (Zoeller Lab, School of Medicine, Boston University, 2020).
# Calls of active or inactive are those of the source.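 Rule for the calls: active = cell survival after UV exposure 2 SD above solvent-only control wells at 10 µM, confirmed on one or two repeats; inactive = the rest.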
# Test: protection of CHO cells from pyrene-fatty acid UV killing, primary screen, phospholipid biosynthesis inhibitor project, ZR-82 cells, Analyticon library, screen 2 (AID 1347383);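 note: survival reflects blocked phospholipid synthesis cutting uptake of the phototoxic fatty acid; compound and fatty acid exposure 3 h then viability read next day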
# Details: ZR-82 CHO cells, CellTiter Blue, at 10 µM, peroxisome-deficient CHO-K1 variant, with DGAT-1, DGAT-2 and ACAT inhibitors
row,SMILES,outcome
1,COc1cc(CCC(=O)O)cc(OC)c1OC,inactive
2,C/C=C(/C)C(=O)Oc1c(OC)c(OC)cc2c1-c1c(cc(OC)c(OC)c1OC)C[C@](C)(O)[C@@H](C)C2,inactive
3,Nc1ccccc1CCCCCCC(=O)O,inactive
4,CC1=C2C[C@H]3O[C@@]3(C)CCC3O[C@@]3(C)C[C@@]2(O)OC1=O (stereo partly drawn),inactive
5,OCc1ccccc1O[C@@H]1O[C@H](CO)[C@@H](O)[C@H](O)[C@H]1O,inactive
6,Cc1c(O)c2c(oc1=O)C(C)(O)C(C)OC2 (stereo not drawn),inactive
7,C/C=C(/C)C(=O)OC1C(OC2(C)CCC3C(C4C(C)CCC42)C3(C)C)OC(C)C(O)C1O (stereo not drawn),inactive
8,NC(=O)c1c[nH]c(Cc2ccccc2)cc1=O,inactive
9,CCC/C=C\CC(N)CC(=O)O (stereo not drawn),inactive
10,CC1(C)CC2C(O)c3cocc3CC(C)(O)C2C1 (stereo not drawn),inactive
11,CC/C=C\C/C=C\C/C=C\CCCCCCCC(=O)OCC(O)COC1OC(CO)C(O)C(O)C1O (stereo not drawn),inactive
12,COc1c2c(c(OC)c3oc(=O)ccc13)OC(C)(C)C(O)C2O (stereo not drawn),inactive
13,CO[C@@H]1C(=O)CC[C@]2(O)CS[C@H](CC=C(C)C)[C@](C)(O)[C@@]12O,inactive
14,C=CC(C)(C)c1cc2cc(CC3OC3(C)C)c(OC)cc2oc1=O (stereo not drawn),inactive
15,CCC1CN2CCc3cc(OC)c(OC)cc3C2CC1CC1NCCc2cc(OC)c(OC)cc21 (stereo not drawn),inactive
16,CCCCCCc1cc(O)c(C)c(OC(C)=O)c1O,inactive
17,COc1cc(C(=O)/C(C)=C(\C)C(=O)c2ccc(O)c(OC)c2)ccc1O,inactive
18,CC(C)=CCc1c2c(c(O)c3c(=O)c(-c4ccc(O)c(O)c4)coc13)C=CC(C)(C)O2,inactive
